In the library only some 19% were active in any assay of this set; here they are far more common.
TDP1 cell CPT = DT40-hTDP1 cell growth loss with CPT. chicken DT40 Tdp1-/-;hTDP1 cells + 20 nM CPT, ATP luminescence, 48 h. Potency, µM (highest dose often 46.2 µM), without a hit: top-dose activity change, negative = growth inhibition, hits mostly inhibitors. 420,000 tested, 12% active. AID 686979; also: potency is read from the fitted curve at half-maximal effect; nearly all actives have a fitted effect of over 55% in size
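Chicken DT40 Tdp1-/- cells complemented with human TDP1, 400 cells/well, exposed to compounds plus 20 nM camptothecin for at least 48 h at 37 C; viability read as ATP content by CellTiter-Glo luminescence.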
HT1080-NT tox = kills 2HG-producing HT-1080-NT fibrosarcoma cells. HT-1080-NT fibrosarcoma viability, CellTiter-Glo ATP luminescence, 48 h. Potency, µM (top dose mostly 46.1 µM), for inactives: at the highest dose activity, negative = less viability, actives largely listed as cytotoxic. 360,000 tested, 1.6% active. AID 686970;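 also: NT is the 2HG producing partner of a matched IDH1 knockdown line; potency is read from the fitted curve at half-maximal effect; 0% = DMSO-treated cells and -100% = media-only wells without cells; nearly all actives have a fitted effect of over 55% in size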
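Viability of the 2HG-overproducing fibrosarcoma line after 48 hours of compound exposure at 37 degrees C was determined by luminescence with CellTiter-Glo, and concentration-effect curves were then fitted and categorized.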
TDP1 cell noCPT = qHTS for Inhibitors of human tyrosyl-DNA phosphodiesterase 1 (TDP1): qHTS in cells in absence of CPT; DT40 Tdp1-/- hTDP1 cells, no CPT, ATP luminescence, 48 h; Potency, µM (titrated, usually from 46.2 µM), without a hit: at the highest dose activity change, negative = growth inhibition, hits mostly inhibitors; 420,000 tested, 15% active; AID 686978, 2013; also: potency is read from the fitted curve at half-maximal effect; nearly all actives have a fitted effect of over 55% in size
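Chicken DT40 Tdp1-/- cells stably complemented with human TDP1 were seeded at 400 cells/well with DMSO in place of 20 nM camptothecin. After compound pinning, cells grew at least 48 hr at 37 °C; viability read by CellTiter-Glo luminescence.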
IL1B secr inh = blocks inflammasome-driven IL-1 beta release. THP-1 LPS/ATP IL-1B secretion, AlphaLISA, 16 h; active compounds read low. activity change, % at 57.5 µM. 360,000 tested, 4.7% active. AID 743279; in the data active = activity change below about -50%; inconclusive = mostly about -30% to -49%
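THP-1 cells pretreated 1 hr with compounds (up to 57.5 uM final), then stimulated with LPS (250 ng/mL final) plus ATP (1.25 mM final); secreted IL-1B measured by AlphaLISA after 16 hr, decreased signal indicating inhibition.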
HT1080 IDH1KD tx = HT-1080 IDH1 knockdown cell toxicity (counter line) | HT-1080 IDH1 knockdown viability, ATP luminescence, 48 h | Potency, µM (titrated, usually from 46.1 µM), without a hit: top-dose activity, negative = toxicity, actives largely listed as cytotoxic | 360,000 tested, 2% active | AID 686971;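 also: potency is read from the fitted curve at half-maximal effect; 0% = DMSO wells and -100% = cell-free medium wells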
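IDH1KD HT-1080 cells, 750/well, RPMI + 5% FBS; compound pinned after 2 h settling; 48 h, 37 °C; CellTiter-Glo luminescence; % activity normalised to DMSO and no-cell wells; curves fitted, classed by r2 and efficacy.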
ELG1 repair inh = inhibitors of ELG1-dependent DNA repair in HEK293T cells | HEK293T ELG1-luciferase reporter, luminescence, 16 h; DNA damage induced by 5-fluorouridine | 330,000 tested, 2.3% active | Potency, µM (titrated, usually from 46.1 µM), for the others: at the highest dose activity change, negative = inhibition, usual class: inhibitors; also: potency is read from the fitted curve at half-maximal effect; nearly all actives have a fitted effect of over 55% in size
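DMSO vehicle served as the neutral condition. Each well held 2,000 cells given 5-fluorouridine plus compound; after 16 hr at 37 °C/5% CO2, ONE-Glo was added and luciferase measured 30 min later.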
ELG1 FLuc counter = luciferase inhibition in cell-free luciferin readout for ELG1 hits; 350 tested, 3% active; shares compounds with ELG1 repair inh; cell-free firefly luciferase luminescence counter-screen, ViewLux; Potency, µM (series often up to 46.1 µM), without a hit: top-dose activity change, negative = inhibition, usual class: inhibitors; also: potency is read from the fitted curve at half-maximal effect
ELG1 Luc conf = confirmation of human ELG1-dependent DNA repair inhibitors; 670 tested, 68% active; HEK293T ELG1-luciferase levels, luminescence; cells co-treated with 5-fluorouridine; Potency, µM (titrated, usually from 46.1 µM), inactives show top-dose activity change, negative = inhibition, actives largely listed as inhibitors; shares compounds with ELG1 repair inh; also: potency is read from the fitted curve at half-maximal effect; nearly all actives have a fitted effect of over 55% in size
Target sequence (Q96QE3 whole entry, looked up): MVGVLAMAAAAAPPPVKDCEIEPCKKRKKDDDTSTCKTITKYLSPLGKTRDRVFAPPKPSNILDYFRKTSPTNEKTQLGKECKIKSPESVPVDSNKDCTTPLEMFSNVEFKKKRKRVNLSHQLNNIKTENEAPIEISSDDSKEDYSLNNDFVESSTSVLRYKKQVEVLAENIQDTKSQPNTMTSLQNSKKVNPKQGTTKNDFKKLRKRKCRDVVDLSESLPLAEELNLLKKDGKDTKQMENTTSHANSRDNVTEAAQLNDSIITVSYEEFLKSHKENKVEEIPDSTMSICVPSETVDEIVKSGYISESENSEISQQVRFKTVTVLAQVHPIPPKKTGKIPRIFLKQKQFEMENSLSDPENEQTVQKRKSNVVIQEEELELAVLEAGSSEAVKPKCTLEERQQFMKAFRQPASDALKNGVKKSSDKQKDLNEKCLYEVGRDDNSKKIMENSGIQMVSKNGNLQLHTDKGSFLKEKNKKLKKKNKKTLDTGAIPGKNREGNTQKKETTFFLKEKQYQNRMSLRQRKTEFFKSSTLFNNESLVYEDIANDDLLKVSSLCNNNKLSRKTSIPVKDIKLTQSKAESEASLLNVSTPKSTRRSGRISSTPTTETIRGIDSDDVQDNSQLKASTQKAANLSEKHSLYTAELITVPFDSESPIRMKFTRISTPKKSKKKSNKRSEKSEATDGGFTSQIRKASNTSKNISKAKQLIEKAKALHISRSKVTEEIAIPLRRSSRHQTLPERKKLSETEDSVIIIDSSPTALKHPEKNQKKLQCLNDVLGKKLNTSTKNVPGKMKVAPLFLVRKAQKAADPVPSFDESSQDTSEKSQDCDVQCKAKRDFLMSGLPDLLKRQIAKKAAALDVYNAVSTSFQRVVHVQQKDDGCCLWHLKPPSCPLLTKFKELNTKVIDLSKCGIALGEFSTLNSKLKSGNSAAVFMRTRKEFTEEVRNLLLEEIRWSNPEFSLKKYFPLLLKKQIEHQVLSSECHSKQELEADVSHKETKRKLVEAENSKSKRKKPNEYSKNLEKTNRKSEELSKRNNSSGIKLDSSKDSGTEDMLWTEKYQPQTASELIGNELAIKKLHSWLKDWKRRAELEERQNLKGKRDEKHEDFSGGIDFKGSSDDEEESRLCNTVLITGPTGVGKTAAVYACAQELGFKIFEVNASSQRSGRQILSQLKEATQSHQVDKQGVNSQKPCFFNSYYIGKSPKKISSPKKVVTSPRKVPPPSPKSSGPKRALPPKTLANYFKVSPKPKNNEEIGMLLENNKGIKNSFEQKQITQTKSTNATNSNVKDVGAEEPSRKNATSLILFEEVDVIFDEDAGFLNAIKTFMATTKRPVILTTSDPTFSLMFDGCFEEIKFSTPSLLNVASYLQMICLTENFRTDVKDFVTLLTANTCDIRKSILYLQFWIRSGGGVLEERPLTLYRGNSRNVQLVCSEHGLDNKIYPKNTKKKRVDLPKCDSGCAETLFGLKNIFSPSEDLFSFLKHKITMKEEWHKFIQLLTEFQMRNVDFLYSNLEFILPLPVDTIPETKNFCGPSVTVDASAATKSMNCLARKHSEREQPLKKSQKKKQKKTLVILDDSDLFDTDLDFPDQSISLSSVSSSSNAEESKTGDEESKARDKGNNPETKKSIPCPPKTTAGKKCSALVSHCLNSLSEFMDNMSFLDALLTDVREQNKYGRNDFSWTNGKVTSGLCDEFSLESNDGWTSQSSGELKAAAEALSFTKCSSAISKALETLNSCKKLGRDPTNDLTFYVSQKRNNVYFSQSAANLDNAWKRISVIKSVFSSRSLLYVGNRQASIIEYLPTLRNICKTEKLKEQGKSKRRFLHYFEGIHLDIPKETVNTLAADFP
ELG1 MMS Luc = confirmation of human ELG1 repair inhibitors, MMS stimulated; 670 tested, 53% active; shares compounds with ELG1 repair inh; Potency, µM (top dose mostly 46.1 µM), for the others: at the top dose activity change, negative = inhibition, usual class: inhibitors; HEK293T luciferase-tagged ELG1 level, MMS stimulated; AID 624249; also: potency is read from the fitted curve at half-maximal effect; nearly all actives have a fitted effect of over 60% in size
ELG1 5-FU = confirmation of ELG1 repair inhibitors: viability with 5FU; Potency, µM (highest dose often 46.1 µM), inactives show at the top dose activity change, negative = viability loss, usual class: cytotoxic; AID 624250; shares compounds with ELG1 repair inh; 670 tested, under 10 active; cell viability with 5-FU, ELG1-dependent repair;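 also: ELG1-luc HEK293T cells cotreated with 5-fluorouridine at 10 µM final; potency is read from the fitted curve at half-maximal effect; viability measured 16 h after compound addition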
ELG1 MMS viab = confirmation of ELG1 repair inhibitors: viability with MMS. shares compounds with ELG1 repair inh. 670 tested, 33% active. Potency, µM (highest dose often 46.1 µM), for inactives: top-dose activity change, negative = viability loss, usual class: cytotoxic. Cell viability with MMS, ELG1-dependent DNA repair;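 also: ELG1-luc HEK293T cells co-treated with 10 µM MMS; potency is read from the fitted curve at half-maximal effect; viability read 16 h after compound addition; nearly all actives have a fitted effect of over 60% in size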
Cell viab unstim = unstimulated viability counter-screen for ELG1 repair hits. cell viability counter-screen, unstimulated, luminescence. 900 tested, 8% active. Potency, µM (top dose mostly 45.9 µM), without a hit: at the highest dose activity change, negative = loss of viability, most hits filed as cytotoxic. shares compounds with ELG1 repair inh;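 also: potency is read from the fitted curve at half-maximal effect; compound exposure lasted 16 hours before reading; nearly all actives have a fitted effect of over 55% in size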
FLuc enzyme = counter-screen for ELG1 repair inhibitors: firefly luciferase inhibition; shares compounds with ELG1 repair inh; purified firefly luciferase, luminescence counter-screen; Potency, µM (doses to about 57.5 µM), inactives show top-dose activity, negative = inhibition, usual class: inhibitors; 350 tested, 10% active; AID 624253; also: potency is read from the fitted curve at half-maximal effect
Active calls of the source: *; ? = inconclusive; · = no result given. Unless noted, calls follow the shape of the dose curve; as a rule, active = well fitted curve in the direction sought with a large enough effect; inconclusive = small, poorly fitted or top-dose-only effect, or another doubt; inactive = no such curve, though single readings can be large; an effect the other way counts as inactive or inconclusive. Unless noted, % is scaled to controls: 0 for no effect and ±100 for the full control effect.

SMILES | TDP1 cell CPT | HT1080-NT tox | TDP1 cell noCPT | IL1B secr inh | HT1080 IDH1KD tx | ELG1 repair inh | ELG1 Luc conf | ELG1 MMS Luc | ELG1 5-FU | ELG1 MMS viab | Cell viab unstim | others
Cc1ccc(C(=O)NN=CC(=O)c2ccccc2)c(C)c1 | -15.2% | -3.7% | -13.6% | -17.8 | -6.4% | ? | · | · | · | · | -18.7%
COc1ccc(Cn2cc(CN3CC(N4CCN(C5CCN(C)CC5)CC4)CS3(=O)=O)nn2)cc1 (stereo not drawn) | 1.0% | 10.6% | 1.5% | 0.0 | 7.4% | · | · | · | · | · | ·
CC(C)C1CC(CCN2CCCCC2)(c2ccccc2)CCO1 (stereo not drawn) | -26.7% | -13.3% | ? | -0.7 | -8.0% | 8.6% | · | · | · | · | ·
Cc1nc(NC(=O)c2c(-c3ccccc3Cl)noc2C)sc1C | 16.4µM* | 0.1% | ? | 61.7 | -15.9% | 2.91µM* | ? | 0.499µM* | ? | 6.0% | -16.0%
COc1ccc(C(=O)N/C(=C\c2ccccc2)C(=O)Nc2ccc(C(=O)NCC(=O)O)cc2)cc1 | -7.4% | -8.8% | -17.4% | -11.3 | -10.0% | -4.2% | · | · | · | · | ·
O=C(N[C@H]1/C=C\[C@@H](O)CCCC1)OCc1ccccc1 | 3.6% | 1.6% | -2.5% | -13.7 | 1.8% | ? | · | · | · | · | 5.2%
CCc1ccccc1NC(=O)Cn1nnc(-c2nc(-c3ccncc3)no2)c1N | -4.9% | · | 2.1% | · | · | · | · | · | · | · | ·
CCSc1nnc(NC(=O)C(C(F)(F)F)C(F)(F)F)s1 | ? | -11.6% | ? | -19.9 | 0.8% | -2.8% | · | · | · | · | ·
COc1ccc(S(=O)(=O)N2CCOCC2)cc1NC(=O)CN1C(=O)NC2(CCCCC2C)C1=O (stereo not drawn) | -2.6% | -0.3% | -7.9% | 10.8 | 0.8% | 9.5% | · | · | · | · | ·
O=C(Nc1ccc(F)cc1)N(Cc1cccs1)Cc1cc2cc3c(cc2[nH]c1=O)OCO3 | ? | -12.9% | 16.4µM* | ? | -10.8% | 18.4µM* | 8.89µM* | 28.1µM* | -5.6% | ? | ? | ELG1 FLuc counter=?;FLuc enzyme=-15.1%
O=C(Nc1cccc(/C=C/c2ccccn2)c1)c1ccc(-n2cncn2)cc1 | ? | -11.5% | ? | 2.5 | ? | 3.26µM* | 12.5µM* | ? | -8.6% | ? | ?
CN(C)CCN1CCN(C2CN(C3CCCC3)S(=O)(=O)C2)CC1 (stereo not drawn) | -13.1% | 23.9% | 2.5% | 60.6 | 17.7% | · | · | · | · | · | ·
Cc1noc(C)c1NC(=O)Nc1cccc2c1O[C@H](CN(C)S(=O)(=O)c1cn(C)cn1)[C@@H](C)CN([C@H](C)CO)C2=O | 12.5% | 11.9% | -20.2% | 17.2 | 4.6% | ? | · | · | · | · | ·
COc1cccc(N2CC(NS(=O)(=O)c3cccnc3)CC2=O)c1 (stereo not drawn) | -14.5% | -0.3% | -29.2% | 8.7 | 10.5% | 4.11µM* | 27.1% | 11.0% | 4.0% | ? | 10.4%
O=C(c1cc2ccccc2[nH]1)c1cc2cc(O)ccc2[nH]1 | ? | · | 15.8µM* | · | · | · | · | · | · | · | -0.7%
CN1CCN(C(CNC(=O)c2ccc(F)cc2)c2ccc3c(c2)OCO3)CC1 (stereo not drawn) | -5.5% | · | -11.7% | · | · | · | · | · | · | · | ·
COc1ccc2ncn(-c3ccccc3)c2c1 | -19.2% | 1.9% | -29.4% | -8.3 | -1.0% | 2.31µM* | ? | ? | 9.2% | ? | 7.4%
O=C(Nc1ccccc1)c1nc[nH]c1C(=O)NCCNC(=O)c1[nH]cnc1C(=O)Nc1ccccc1 | 13µM* | ? | 18.4µM* | -0.9 | -18.3% | 2.31µM* | 4.99µM* | 4.45µM* | -1.3% | ? | 15.8µM*
Cc1ccc(OCCCOc2cccc3cccnc23)cc1C | ? | -22.7% | ? | -7.0 | ? | ? | · | · | · | · | ·
Cc1c(C(=O)Nc2nccs2)oc2ccc(Br)cc12 | ? | -2.7% | ? | 25.4 | -1.6% | ? | · | · | · | · | -8.4%
CCCCc1ccc(CC(=O)NO)cc1 | -18.8% | · | ? | · | · | · | · | · | · | · | ·
COc1ccc(CNC(=O)C(c2ccc(C)o2)N(Cc2cccs2)C(=O)Cc2cccs2)cc1 (stereo not drawn) | 29.1µM* | ? | ? | ? | -22.3% | 20.6µM* | 11.2µM* | ? | 3.7% | -4.3% | ? | ELG1 FLuc counter=-13.9%;FLuc enzyme=3.3%

Bioassay records as filed in PubChem BioAssay.
